Test results taken from PubChem BioAssay (NCI).
Compounds without any hit were thinned out: in the full panel of roughly 83,000, 20% have a hit.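 Interpretation: 100, growth as untreated; towards 0, rising growth inhibition; 0, no net growth; 0 to -100, cell death. Compounds scoring below 10 were considered active.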 A number with no mark means an inactive call. The source made the active and inactive calls.

Legend:
Assay in all cases: NCI-60 one-dose screen, 48 h (100 = growth as untreated, 0 = no growth, -100 = all killed)
Details in all cases: 10 µM unless noted
SR leukemia = system: SR leukemia
RPMI-8226 leukemia = system: RPMI-8226 leukemia
OVCAR-5 ovarian = system: OVCAR-5 ovarian
OVCAR-4 ovarian = system: OVCAR-4 ovarian
SK-OV-3 ovarian = system: SK-OV-3 ovarian
IGROV1 ovarian = system: IGROV1 ovarian
OVCAR-3 ovarian = system: OVCAR-3 ovarian
HS 578T breast = system: HS 578T breast
NCI/ADR-RES ovarian = system: NCI/ADR-RES ovarian
T-47D breast = system: T-47D breast
BT-549 breast = system: BT-549 breast
MDA-MB-435 melanoma = system: MDA-MB-435 melanoma
SW-620 colon = system: SW-620 colon
MCF7 breast = system: MCF7 breast
HCC-2998 colon = system: HCC-2998 colon
KM12 colon = system: KM12 colon
HCT-116 colon = system: HCT-116 colon

Row | SMILES | growth (SR leukemia) | growth (RPMI-8226 leukemia) | growth (OVCAR-5 ovarian) | growth (OVCAR-4 ovarian) | growth (SK-OV-3 ovarian) | growth (IGROV1 ovarian) | growth (OVCAR-3 ovarian) | growth (HS 578T breast) | growth (NCI/ADR-RES ovarian) | growth (T-47D breast) | growth (BT-549 breast) | growth (MDA-MB-435 melanoma) | growth (SW-620 colon) | growth (MCF7 breast) | growth (HCC-2998 colon) | growth (KM12 colon) | growth (HCT-116 colon)
1 | Clc1ccc(C2=Nn3c(nnc3-c3cc(Cl)cc(Cl)c3Cl)SC2)cc1 | 2.55% (active) | 42.8% | 19.3% | 74.9% | 50.4% | 22.7% | 8.59% (active) | 20.9% | 5.52% (active) | 63.2% | 31.4% | -15.6% (active) | 19.1% | 7.6% (active) | -8.03% (active) | 23.5% | 
2 | C#C[C@]1(O)CC[C@H]2[C@@H]3CC=C4c5sc(-c6ccccc6)nc5CC[C@]4(C)[C@H]3CC[C@@]21C | 30.9% | -12.6% (active) | 85.6% | 106% | 111% | 95.8% | 106% | 62% | 94.4% | 92.7% | 86.2% | 93.6% |  | 51.2% | 97.4% | 78.9% | 78.2%
3 | Cc1ccccc1NC(=O)c1sc2nc3c(cc2c1N)CCCC3 | 14.3% | 21.3% | 81.6% | 61.8% | 25.1% | 57% | 11.3% | 55.8% | 26.5% | 29.6% | 63.5% | -18.4% (active) | 19.2% | 13.3% | 64.8% | 25.2% | 29%
4 | CC1=NN(c2cccc(Cl)c2)C(=O)/C1=C\C=C\c1ccccc1 | 10.6% | 15.4% | 144% | -10.4% (active) | 39.4% | 45.5% | 104% | 133% | -17.5% (active) | 36.7% | 78.4% | 13.6% | 1.26% (active) | 10.9% | 30.9% | 16.1% | -89.2% (active)
5 | CCOC(=O)C1=C(C)N(C)C(=O)N(C)C1c1ccccc1 (stereo unspecified) | 125% | 99.4% | 84.1% | 103% | 93.9% | 110% | 99.1% | 108% | 100% | 96.3% | 110% | 89.2% | 97.5% | 107% | 93.2% | 103% | 79.4%
6 | COc1ccc(-c2cc(-c3ccc(N(C)C)cc3)nc(NC(=O)c3cccnc3)n2)cc1 | 86.4% | 95.3% | 105% | 103% | 103% | 102% | 106% |  | 102% | 85.6% | 119% | 103% | 101% | 81.9% | 120% | 98.3% | 102%
7 | Cc1c(Cl)cccc1NC(=O)c1sc2nc3c(cc2c1N)CCCC3 | 9.71% (active) | 33% | 75.7% | 60.5% | 27.7% | 57.2% | 10.9% | 40.3% | 27.1% | 35% | 52.6% | -16.1% (active) | 19.2% | 16.3% | 58.5% | 23.6% | 24.4%
